Tests used:
Assay in all cases: PBM binding z-score (relative to random genomic background probes); higher = stronger binding; sequences stand for … in GC…GCGATTGACAGCGTAGAATGAAGG
[1] = test system: RARb homodimer (NR concentration 270 nM)
Outline: (§1)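 Scanned fluorescence from custom Agilent 4×180K protein-binding microarrays was regression-normalized. Binding z-scores use random background probes as reference. Ligand-free nuclear receptor dimers were incubated on the arrays for 1 h and detected with antibodies against each partner (one per run).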

[2] = test system: RARg:RXRa (NR concentration 270 nM, RXRa partner concentration 90 nM)
Outline: as §1

[3] = test system: RARg homodimer (NR concentration 270 nM)
Outline: as §1

[4] = test system: RXRa DBDmut IVT, anti-RXR (DBD mutation: RXRa K156A/R161A, NR concentration 90 nM)
Outline: as §1

[5] = test system: RXRa homodimer (NR concentration 180 nM)
Outline: as §1

[6] = test system: THRa:RXRa (NR concentration 90 nM, RXRa partner concentration 90 nM)
Outline: as §1

[7] = test system: THRa homodimer (NR concentration 90 nM)
Outline: as §1

[8] = test system: VDR homodimer (NR concentration 270 nM)
Outline: as §1

Sequence	PBM binding z-score [1]	PBM binding z-score [2]	PBM binding z-score [3]	PBM binding z-score [4]	PBM binding z-score [5]	PBM binding z-score [6]	PBM binding z-score [7]	PBM binding z-score [8]
TCTAGCAGGCCAGAGGGCCACTCAAGAGGTACGG	-0.0244	-0.057	-0.117	-0.104	0.144	-0.545	-1.1	-0.232
CCGACTGGGGCCTAAGGTTACCATAAGCCAGCCC	1.1	0.451	-0.117	-0.875	0.652	2	1.26	0.0794
CCTCGGAGGACAACAGGAGGTCAGGGCTGCCAGA	3.69	3.63	3.49	-0.237	2.24	2.96	1.34	0.949
ATCTCTAGGTAAGACTCAGTTCAGTCAAGAACGC	0.982	0.387	0.453	0.696	0.195	1.18	0.902	1.48
GGGACGAGGGCATTCGAGTTGATAGCATGGCGAT	1.01	1.19	1.58	2.93	0.775	3.52	-0.0645	3.06
GATACAGGGTCAGCTAGAGGCCAGGGTATGGAAA	3.59	6.74	4.95	0.978	4.38	3.08	0.844	1.01
AATACAGCGTCATCGTAGGCCAGAGTACGCACAG	-0.094	-0.121	0.174	-0.495	-0.0638	0.55	-0.659	-0.00282

Reference: the supplement of paper PMC6555819
